Common to all, as to set-up: scale not given: direction of the effect not stated beside the values
Test [1] concerns the target Protein translocase subunit SecA (Escherichia coli (strain K12)) (UniProt P10408). Description: Assay to Identify E. coli SecA ATPase Inhibitors. To be noted: 30 µM. Type of test: functional.
For test [2], the target named is T1, Ubiquitin-activating enzyme e1, putative (Leishmania donovani (strain BPK282A1)) (UniProt E9BSI1).
T1 sequence (whole entry): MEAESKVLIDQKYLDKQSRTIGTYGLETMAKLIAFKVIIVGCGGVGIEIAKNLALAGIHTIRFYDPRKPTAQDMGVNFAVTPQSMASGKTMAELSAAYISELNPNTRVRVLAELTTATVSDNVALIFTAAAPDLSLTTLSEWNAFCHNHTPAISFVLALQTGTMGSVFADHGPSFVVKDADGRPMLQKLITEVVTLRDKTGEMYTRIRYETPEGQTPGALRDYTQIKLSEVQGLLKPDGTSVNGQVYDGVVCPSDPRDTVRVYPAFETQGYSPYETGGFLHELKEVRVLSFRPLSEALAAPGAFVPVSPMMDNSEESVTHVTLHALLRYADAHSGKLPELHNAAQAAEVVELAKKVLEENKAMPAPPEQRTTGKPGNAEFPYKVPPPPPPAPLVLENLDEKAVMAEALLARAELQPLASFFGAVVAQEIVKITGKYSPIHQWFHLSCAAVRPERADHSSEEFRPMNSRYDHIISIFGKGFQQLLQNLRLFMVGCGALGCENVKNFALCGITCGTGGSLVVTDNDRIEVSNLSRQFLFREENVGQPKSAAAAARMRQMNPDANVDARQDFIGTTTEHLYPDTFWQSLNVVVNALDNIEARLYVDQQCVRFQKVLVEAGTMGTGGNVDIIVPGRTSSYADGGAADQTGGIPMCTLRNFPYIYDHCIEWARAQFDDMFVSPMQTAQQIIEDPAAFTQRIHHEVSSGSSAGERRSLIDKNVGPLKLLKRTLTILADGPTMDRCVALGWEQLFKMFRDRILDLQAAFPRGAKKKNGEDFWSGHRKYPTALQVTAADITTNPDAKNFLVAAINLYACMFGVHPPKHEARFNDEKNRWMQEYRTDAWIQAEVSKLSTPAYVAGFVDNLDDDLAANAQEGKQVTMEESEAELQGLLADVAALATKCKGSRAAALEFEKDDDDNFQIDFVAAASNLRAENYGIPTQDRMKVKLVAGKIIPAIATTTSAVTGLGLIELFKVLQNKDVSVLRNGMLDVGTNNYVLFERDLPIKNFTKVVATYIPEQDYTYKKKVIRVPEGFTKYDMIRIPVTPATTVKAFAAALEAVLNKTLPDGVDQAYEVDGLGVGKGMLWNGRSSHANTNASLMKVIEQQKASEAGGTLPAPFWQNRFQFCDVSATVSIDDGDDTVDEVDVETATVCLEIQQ
Description: Leishmania donovani Ubiquitin Activating Enzyme (LdE1). Type of test: functional. Conditions: 30 µM.

In test [3] the target is AMP-activated protein kinase, AMPK (Homo sapiens) (UniProt P54646+O43741+P54619+Q9UGJ0+Q9Y478+Q13131+Q9UGI9). Description: AMP-dependent Kinase enzyme assay. An in vitro enzyme assay that detects ADP turnover that is directly proportional to AMPK activity. This uses naive AMPK that is activated during the assay with MK-8722. The test is classed as functional. To be noted: 30 µM.

Test [4] has as its target Sialic acid-binding Ig-like lectin 9 (Homo sapiens) (UniProt Q9Y336). Description: Hs-Siglec9 ALPHAscreen SOP 20170721. To be noted: 10 µM.
For the next test, the system named is Trypanosoma cruzi. Description: Trypanosoma cruzi phosphomannomutase and mannose-1-phosphate guanylyltransferase assay. Type of test: functional. Conditions: 10 µM.
Test [5] addresses T2, Arginase-2, mitochondrial (Homo sapiens) (UniProt P78540).
T2 sequence (whole entry): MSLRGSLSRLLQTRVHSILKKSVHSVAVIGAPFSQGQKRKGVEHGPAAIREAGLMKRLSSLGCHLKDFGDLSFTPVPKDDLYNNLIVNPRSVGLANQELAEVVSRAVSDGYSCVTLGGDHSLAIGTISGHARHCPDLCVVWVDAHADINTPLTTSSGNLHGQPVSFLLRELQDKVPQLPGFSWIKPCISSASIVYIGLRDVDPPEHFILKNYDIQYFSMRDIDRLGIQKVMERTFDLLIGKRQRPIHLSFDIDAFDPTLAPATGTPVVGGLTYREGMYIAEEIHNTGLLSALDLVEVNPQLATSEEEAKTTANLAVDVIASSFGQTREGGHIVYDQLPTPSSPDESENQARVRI
Kind of test: in vitro enzyme assay to detect the production of urea directly proportional to the activity of Arginase II. Further: in the data most compounds retested in dose-response had high values. Type of test: functional. Conditions: 33.3 µM.

The target in test [6] is T3, Proteasome subunit beta (Trypanosoma cruzi) (UniProt O96673).
T3 sequence (whole entry): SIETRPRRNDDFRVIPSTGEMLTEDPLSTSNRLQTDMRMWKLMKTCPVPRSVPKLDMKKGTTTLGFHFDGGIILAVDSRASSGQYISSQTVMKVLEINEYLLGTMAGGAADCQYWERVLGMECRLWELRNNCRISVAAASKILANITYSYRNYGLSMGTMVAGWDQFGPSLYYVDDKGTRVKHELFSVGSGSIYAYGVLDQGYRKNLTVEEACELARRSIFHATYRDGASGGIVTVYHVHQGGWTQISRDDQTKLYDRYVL
Description: Trypanosoma cruzi proteasome chymotrypsin-like activity (TcProtChymo) assay. Further: in the data most compounds retested in dose-response had high values. Conditions: 9.37 µM. The test is classed as functional.

The species entered for the next test is Homo sapiens. Description: To identify inhibition of the IFN signalling (Jak-Stat) pathway via expression of an eGFP reporter gene under the control of an IFN-stimulated response element (ISRE) containing MxA promoter. The test is classed as functional. To be noted: 30 µM.
In test [7] the target is T4, Tyrosyl-tRNA synthetase, putative (Trypanosoma cruzi (strain CL Brener)) (UniProt Q4DSP6).
T4 sequence (whole entry): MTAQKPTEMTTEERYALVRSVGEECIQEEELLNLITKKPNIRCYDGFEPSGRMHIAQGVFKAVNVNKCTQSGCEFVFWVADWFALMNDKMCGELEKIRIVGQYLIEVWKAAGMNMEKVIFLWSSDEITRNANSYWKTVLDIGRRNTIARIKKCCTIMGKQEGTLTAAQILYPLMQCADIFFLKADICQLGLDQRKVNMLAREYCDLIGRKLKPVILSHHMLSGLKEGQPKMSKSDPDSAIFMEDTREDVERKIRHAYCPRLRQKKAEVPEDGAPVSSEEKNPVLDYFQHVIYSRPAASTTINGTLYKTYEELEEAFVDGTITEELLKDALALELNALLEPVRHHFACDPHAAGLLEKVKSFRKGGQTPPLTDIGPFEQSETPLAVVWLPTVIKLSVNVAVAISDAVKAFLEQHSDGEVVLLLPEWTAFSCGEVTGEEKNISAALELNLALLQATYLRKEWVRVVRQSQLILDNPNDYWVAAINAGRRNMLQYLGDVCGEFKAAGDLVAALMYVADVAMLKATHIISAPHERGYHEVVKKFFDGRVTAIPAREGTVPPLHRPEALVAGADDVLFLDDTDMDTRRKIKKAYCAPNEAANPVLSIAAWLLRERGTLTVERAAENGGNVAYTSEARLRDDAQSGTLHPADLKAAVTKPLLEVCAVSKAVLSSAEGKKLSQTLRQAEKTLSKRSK
Kind of test: Trypanosoma cruzi tyrosyl tRNA synthetase (TcYRS) _High Tyrosine SOP. Further: in the data most compounds retested in dose-response had high values. The test is classed as functional. Conditions: 30 µM.

Test [8] has as its target T4, Tyrosyl-tRNA synthetase, putative (Trypanosoma cruzi (strain CL Brener)). Description: Trypanosoma cruzi tyrosyl tRNA synthetase (TcYRS) SOP. Type of test: functional. To be noted: 30 µM.
The target of test [9] is Chromo domain-containing protein 1 (Saccharomyces cerevisiae (strain ATCC 204508 / S288c) (Baker's yeast)) (UniProt P32657). Kind of test: ScCHD-1 Enzyme Inhibition Assay. Further: in the data most compounds retested in dose-response had high values. The test is classed as functional. Conditions: 30 µM.
Chromo domain-containing protein 1 (Saccharomyces cerevisiae (strain ATCC 204508 / S288c) (Baker's yeast)), sequence (P32657 whole entry, the tested form may be a part): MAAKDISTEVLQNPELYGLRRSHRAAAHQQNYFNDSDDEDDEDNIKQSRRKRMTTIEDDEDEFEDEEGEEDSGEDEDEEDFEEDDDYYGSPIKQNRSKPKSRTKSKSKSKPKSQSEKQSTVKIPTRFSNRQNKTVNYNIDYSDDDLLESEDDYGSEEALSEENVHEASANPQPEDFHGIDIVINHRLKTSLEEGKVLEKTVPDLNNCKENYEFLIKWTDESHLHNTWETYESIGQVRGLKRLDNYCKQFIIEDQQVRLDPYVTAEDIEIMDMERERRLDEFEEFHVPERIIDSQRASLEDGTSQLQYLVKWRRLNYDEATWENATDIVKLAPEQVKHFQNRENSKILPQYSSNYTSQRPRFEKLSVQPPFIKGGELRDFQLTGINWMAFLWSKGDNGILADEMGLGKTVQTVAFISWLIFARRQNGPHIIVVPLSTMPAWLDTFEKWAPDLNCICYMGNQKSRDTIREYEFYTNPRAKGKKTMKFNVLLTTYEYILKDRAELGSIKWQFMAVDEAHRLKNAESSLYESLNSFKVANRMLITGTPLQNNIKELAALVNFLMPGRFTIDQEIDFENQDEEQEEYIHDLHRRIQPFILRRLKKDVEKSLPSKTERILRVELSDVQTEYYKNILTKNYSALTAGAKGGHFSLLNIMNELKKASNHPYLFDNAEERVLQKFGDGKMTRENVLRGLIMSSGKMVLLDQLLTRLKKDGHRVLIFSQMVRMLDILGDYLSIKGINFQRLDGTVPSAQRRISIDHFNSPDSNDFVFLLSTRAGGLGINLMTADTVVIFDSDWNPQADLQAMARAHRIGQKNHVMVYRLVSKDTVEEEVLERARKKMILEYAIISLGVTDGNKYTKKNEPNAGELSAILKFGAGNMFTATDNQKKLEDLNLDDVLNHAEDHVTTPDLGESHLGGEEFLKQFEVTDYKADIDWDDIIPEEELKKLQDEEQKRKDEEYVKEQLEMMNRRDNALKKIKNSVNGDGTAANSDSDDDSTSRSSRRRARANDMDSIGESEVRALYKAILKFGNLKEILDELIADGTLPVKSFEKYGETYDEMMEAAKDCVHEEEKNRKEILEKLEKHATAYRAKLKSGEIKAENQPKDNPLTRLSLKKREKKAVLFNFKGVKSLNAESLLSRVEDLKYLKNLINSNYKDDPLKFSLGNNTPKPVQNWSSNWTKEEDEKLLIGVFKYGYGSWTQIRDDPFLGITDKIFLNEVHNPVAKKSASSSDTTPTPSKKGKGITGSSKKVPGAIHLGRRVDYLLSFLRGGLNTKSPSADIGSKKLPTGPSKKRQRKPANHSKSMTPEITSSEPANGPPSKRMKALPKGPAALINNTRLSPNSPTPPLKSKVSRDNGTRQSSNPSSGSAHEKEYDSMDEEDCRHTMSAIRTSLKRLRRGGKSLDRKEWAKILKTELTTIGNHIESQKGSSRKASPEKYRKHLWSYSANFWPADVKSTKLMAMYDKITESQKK

Structures are written as SMILES. For some assays here: Results with a measured potency or affinity are listed apart.

Protein translocase subunit SecA (Escherichia coli (strain K12)), sequence (P10408 whole entry): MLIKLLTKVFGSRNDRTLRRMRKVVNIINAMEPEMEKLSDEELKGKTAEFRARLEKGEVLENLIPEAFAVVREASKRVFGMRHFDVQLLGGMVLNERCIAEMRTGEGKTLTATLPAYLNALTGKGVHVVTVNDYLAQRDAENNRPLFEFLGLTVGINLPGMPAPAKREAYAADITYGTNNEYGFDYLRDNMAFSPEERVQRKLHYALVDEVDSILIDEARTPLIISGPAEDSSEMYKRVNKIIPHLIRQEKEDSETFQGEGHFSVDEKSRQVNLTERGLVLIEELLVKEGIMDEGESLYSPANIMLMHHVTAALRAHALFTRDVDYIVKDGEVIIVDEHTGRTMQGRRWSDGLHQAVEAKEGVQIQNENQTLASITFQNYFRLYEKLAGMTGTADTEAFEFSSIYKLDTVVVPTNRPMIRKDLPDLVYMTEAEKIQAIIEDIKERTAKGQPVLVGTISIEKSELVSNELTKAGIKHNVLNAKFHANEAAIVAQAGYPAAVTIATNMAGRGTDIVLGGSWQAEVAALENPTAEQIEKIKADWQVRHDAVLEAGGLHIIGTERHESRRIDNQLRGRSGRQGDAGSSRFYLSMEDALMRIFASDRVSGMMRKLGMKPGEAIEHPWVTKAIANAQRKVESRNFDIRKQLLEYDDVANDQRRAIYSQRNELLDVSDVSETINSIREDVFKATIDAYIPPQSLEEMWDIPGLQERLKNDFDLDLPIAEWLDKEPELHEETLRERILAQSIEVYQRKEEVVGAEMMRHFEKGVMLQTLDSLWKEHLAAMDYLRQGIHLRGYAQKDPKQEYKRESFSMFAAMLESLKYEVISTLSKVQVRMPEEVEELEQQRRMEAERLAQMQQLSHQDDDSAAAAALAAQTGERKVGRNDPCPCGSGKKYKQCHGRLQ
Sialic acid-binding Ig-like lectin 9 (Homo sapiens), sequence (Q9Y336 whole entry): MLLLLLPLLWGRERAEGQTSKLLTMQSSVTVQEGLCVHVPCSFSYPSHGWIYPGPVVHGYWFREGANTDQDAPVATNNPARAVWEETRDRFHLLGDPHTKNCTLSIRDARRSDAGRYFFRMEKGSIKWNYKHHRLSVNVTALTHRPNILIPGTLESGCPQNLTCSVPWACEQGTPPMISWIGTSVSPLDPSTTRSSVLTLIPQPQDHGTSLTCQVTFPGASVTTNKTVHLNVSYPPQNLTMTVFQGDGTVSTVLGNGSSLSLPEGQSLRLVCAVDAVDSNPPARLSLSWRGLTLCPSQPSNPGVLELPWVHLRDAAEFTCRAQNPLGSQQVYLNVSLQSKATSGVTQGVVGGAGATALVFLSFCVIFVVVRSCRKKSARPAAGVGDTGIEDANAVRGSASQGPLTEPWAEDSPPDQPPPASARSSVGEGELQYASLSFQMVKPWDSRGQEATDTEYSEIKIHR

Take `CCS(=O)(=O)NC(C(=O)NC)c1ccc(F)c(F)c1` (stereo not given): the Percent Effect in test [1] was -1.19%; in test [2], 2.7%; in test [3], -9.93%; in [4], 0.659%; in the test on Trypanosoma cruzi, 0.195%; in test [5], 2.92%. For the same molecule, the Percent Effect is 10.7% in test [6]; -11.3% in the test filed under Homo sapiens; 9.9% in [7]; 20.7% in test [8]; -7.3% in [9].
As to `Cc1nc(C2CCCN2C(=O)c2cnns2)no1` (stereo not given), the Percent Effect in test [1] is -3.1%; in test [2], 13.2%; in [3], 3.2%; in [4] it was 4.23%; with Trypanosoma cruzi, -0.564%; in test [5], 9.96%. For the same molecule, the Percent Effect in test [6] was 12.9%; in the test filed under Homo sapiens, 3.69%; in test [7], 5.39%; in test [8], 17.1%; in test [9] it was -6.62%.
For `Cc1nccn1-c1cc(CNC(=O)c2ccccn2)ccn1`, the Percent Effect in [1] was -3.33%; in test [2], 16.4%; in test [3], 4.31%; in test [4] it was 6.49%; in the test with Trypanosoma cruzi, 3.33%; in test [5], -0.455%. Also, the Percent Effect is 17.6% in test [6]; 15.2% in the test listed under Homo sapiens; 2.15% in test [7]; 20% in test [8]; -4.24% in test [9].
`Cc1cnn(CC2CCCCN2Cc2nnc(-c3ccco3)o2)c1` (stereo not given): the Percent Effect in test [1] was -5.16%; in test [2], 13.5%; in test [3], -9.36%; in test [4], 20.3%; with Trypanosoma cruzi, 3.11%; in test [5], -5.61%. The Percent Effect in [6] is 13.3%; in the test listed under Homo sapiens it was 7.01%; in test [7], 8.37%; in [8], 18.5%; in test [9] it was -11.7%.
Regarding `CN(Cc1ncc[nH]1)S(=O)(=O)c1cccc(C(=O)N2CCOCC2)c1`, the Percent Effect in test [1] was -6.58%; in test [2], 5.48%; in test [3] it was 4.01%; in [4], 0.744%; with Trypanosoma cruzi, -1.76%; in test [5] it was 1.82%. The Percent Effect in test [6] was 7.1%; in the test listed under Homo sapiens, 0.0404%; in test [7], 2.15%; in [8], 7.5%; in test [9] it was -7.89%.
`CN(C)Cc1cnc2n1CCN(Cc1ccsc1)CC2`: the Percent Effect in test [1] was -2.78%; in [2] it was 13.7%; in test [3] it was -4.83%; in test [4] it was 6.79%; in the test with Trypanosoma cruzi it was 2.98%; in test [5], 1.2%. In addition, the Percent Effect in [6] is 13.4%; in the test listed under Homo sapiens, 6.89%; in [7] it was 8.33%; in [8] it was 11.1%; in [9], -0.604%.
Turning to `c1cc2n(n1)CC(CNCc1ccc(OC3CCCCC3)nc1)CN2` (stereo not given), the Percent Effect in [1] is -2.12%; in [2], 18.2%; in test [3], 1.34%; in test [4] it was 5.86%; in the test on Trypanosoma cruzi it was 7.49%; in test [5], -1.78%. Moreover, the Percent Effect in test [6] is 5.41%; in the test listed under Homo sapiens, -2.37%; in test [7], 9.71%; in test [8], 21.9%; in test [9] it was -7.9%.
For the molecule `CCC(C)NC(=O)N1CCCn2cnc(CO)c2C1` (stereo not given), the Percent Effect was -0.731% in test [1]; 2.74% in test [2]; 1.02% in test [3]; 5.8% in [4]; 0.198% in the test with Trypanosoma cruzi; 2% in test [5]. Besides, the Percent Effect in [6] is 4.54%; in the test filed under Homo sapiens, 6.37%; in test [7] it was 6.25%; in test [8] it was 6.17%; in [9], 1.09%.
Take `Cc1nccn1-c1cc(CNC(=O)CCC2CCCO2)ccn1` (stereo not given): the Percent Effect in test [1] is -0.34%; in test [2], 26.3%; in test [3], 1.23%; in test [4] it was -7.85%; in the test on Trypanosoma cruzi it was 3.08%; in [5], 1.8%. The Percent Effect in [6] was 18.9%; in the test filed under Homo sapiens it was 3.69%; in [7] it was 8.37%; in [8] it was 28.4%; in test [9] it was -9.77%.
On to `Cc1nc(CN2CCC(CNC(=O)Nc3ccccn3)CC2)oc1C`, for which the Percent Effect in [1] is -6.4%; in test [2], 2.7%; in [3], -0.75%; in [4], -0.537%; in the test on Trypanosoma cruzi, -1.27%; in test [5] it was -0.744%. Moreover, the Percent Effect in [6] is -1.46%; in the test listed under Homo sapiens, -2.29%; in [7] it was 4.3%; in [8], 11.1%; in test [9] it was -2.16%.

The values above are taken from ChEMBL document CHEMBL3988442, “University of Dundee, Small-Polar-MMV Screening Library” (2021).
